Values without a mark were called inactive. Records with an inconclusive call do not appear. A call without a number means that no potency is given here. Activity calls are given as the source filed them. Unless noted, calls follow the shape of the dose curve; as a rule, active = well fitted curve in the direction sought with a large enough effect in the repeat runs; inconclusive = weak or mixed curves; inactive = no such curve, though single readings can be large; an effect the other way counts as inactive or inconclusive.
Tests used:
[1] = qHTS assay to identify small molecule agonists of the hypoxia (HIF-1) signaling pathway - cell viability counter screen (AID 1224844; calls by dose curve; also: nearly all actives have a fitted effect of over 50% in size; also: potency is read from the fitted curve at half-maximal effect)
Method in brief: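 Same wells as the HIF-1 reporter screen; ME-180 cells carrying HRE-bla, 17 hr treatment at 37C; CellTiter-Glo luminescence read after 30 min at room temperature.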

[2] = qHTS assay to identify small molecule agonists of H2AX (AID 1224845; active = well fitted activation curve with a large enough effect in the signal ratio in the repeat runs, not every such curve was filed as active; the % refers to the signal ratio)
Method in brief: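 Wild-type CHO-K1 cells plated overnight, then exposed 3 hr at 37C to compounds at 15 concentrations (0.76% DMSO). Lysed, then HTRF anti-pH2AX(S139)-cryptate/anti-H2AX-d2 detection after 24 hr at room temperature; emissions 665 and 620 nm.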

[3] = qHTS assay to identify small molecule agonists of the hypoxia (HIF-1) signaling pathway (AID 1224846; active = well fitted activation curve with a large enough effect in the signal ratio in the repeat runs, not every such curve was filed as active; the % refers to the signal ratio)
Method in brief: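 In ME-180 cells bearing an HRE-bla construct, 17 h treatment with DMSO-dissolved compounds at 37C was followed by CCF4-AM loading to quantify reporter induction.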

[4] = qHTS assay to identify small molecule agonists of H2AX - cell viability counter screen (AID 1224847; calls by dose curve; also: top concentration of the series differs between compounds; nearly all actives have a fitted effect of over 30% in size)
Method in brief: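 Compounds tested at 15 concentrations were incubated 3 hr at 37C with wild-type CHO-K1 cells; cellular ATP-based luminescence (CellTiter-Glo) indicated viability.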

[5] = qHTS RealTime-Glo MT Cell Viability Assay in HepG2 cells - 24 hour (AID 1224867); also: nearly all actives have a fitted effect of over 50% in size
Method in brief: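 Compound treatment began 5 h after plating HepG2 cells (600/well) with NanoLuc luciferase and prosubstrate. Plates stayed at 37 C for 40 h; luminescence was captured at six time points, 0 h through 40 h.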

[6] = qHTS RealTime-Glo MT Cell Viability Assay in HEK293 cells - 32 hour (AID 1224868); also: nearly all actives have a fitted effect of over 50% in size; also: potency is read from the fitted curve at half-maximal effect
Method in brief: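 Quantitative high-throughput screen of the Tox21 10K library in HEK293: cells and RealTime-Glo reagents plated together, compound added at 5 h, luminescence monitored through 40 h at 37 C.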

[7] = A CellTox Green Cytotoxicity Assay to monitor cytotoxicity in HEK293 cells - 0 hour (AID 1224869); also: nearly all actives have a fitted effect of over 50% in size
Method in brief: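 Homogeneous no-lysis format: HEK293 cell suspension mixed with CellTox Green reagent, seeded, incubated 5 h at 37 C/5% CO2, then dosed by pintool with compound in DMSO.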

[8] = qHTS RealTime-Glo MT Cell Viability Assay in HepG2 cells - 40 hour (AID 1224870); also: nearly all actives have a fitted effect of over 50% in size
Method in brief: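 HepG2 cells mixed with RealTime-Glo MT reagents (NanoLuc plus cell-permeant prosubstrate) were seeded at 600 cells/well, incubated 5 h at 37 C/5% CO2, then pinned with compounds in DMSO; nonlytic luminescence tracked viability during 40 h treatment.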

[9] = qHTS assay to identify small molecule agonists of the estrogen related receptor (ERR) signaling pathway from Tox21 library (AID 1224849; calls by dose curve; also: nearly all actives have a fitted effect of over 15% in size); details: ERR reporter cell line, ONE-Glo luciferase, 18 h; at 92.4 µM (top of the series) unless noted
Method in brief: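 Reporter cells (ERR, NTP source) treated with Tox21 10K compounds 18 h, 37 C. Readout: ONE-Glo luminescence, 30 min RT.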

Compound: CN(C)CCN1C(=O)c2ccccc2N(C)c2ccccc21
- Potency [1]: inactive
- Potency [2]: inactive
- outcome [3]: inactive
- Potency [4]: inactive
- Potency [5]: inactive
- Potency [6]: inactive
- Potency [7]: inactive
- Potency [8]: inactive

Compound: CCC=CC#N
- Potency [1]: inactive
- Potency [2]: inactive
- outcome [3]: inactive
- Potency [4]: inactive
- Potency [5]: inactive
- Potency [7]: inactive
- Potency [8]: inactive

Compound: C[C@@H](CN(C)C)CN1c2ccccc2Sc2ccccc21
- Potency [1]: 19 µM (active)
- Potency [2]: inactive
- outcome [3]: inactive
- Potency [4]: inactive
- activity change, positive = activation [9]: -18.9% [at 42.5 µM]
- Potency [6]: 21.3 µM (active)
- Potency [7]: inactive

Compound: CCOC(=O)C1=C(C)NC(C)=C(C(=O)OC)C1c1cccc(Cl)c1Cl (configuration not stated)
- Potency [1]: inactive
- Potency [2]: inactive
- outcome [3]: inactive
- Potency [4]: inactive
- activity change, positive = activation [9]: -28.7% [at 42.5 µM]
- Potency [7]: inactive

Compound: CO/N=C(/C(=O)N[C@@H]1C(=O)N2C(C(=O)O)=C(COC(N)=O)CS[C@H]12)c1ccco1
- Potency [1]: inactive
- Potency [2]: inactive
- outcome [3]: inactive
- Potency [4]: inactive
- Potency [5]: inactive
- Potency [6]: inactive
- Potency [8]: inactive

Compound: CN1CC(=O)N2[C@H](c3ccc4c(c3)OCO4)c3[nH]c4ccccc4c3C[C@@H]2C1=O
- Potency [1]: inactive
- Potency [2]: inactive
- outcome [3]: inactive
- Potency [4]: inactive
- Potency [5]: inactive
- Potency [6]: inactive
- Potency [7]: inactive
- Potency [8]: inactive

Compound: CCCCN(CCN(CCCC)C(=O)N1CCOCC1)C(=O)N1CCOCC1
- Potency [1]: inactive
- Potency [2]: inactive
- outcome [3]: inactive
- Potency [4]: inactive
- Potency [5]: inactive
- Potency [6]: inactive
- Potency [7]: inactive
- Potency [8]: inactive

Compound: O=C1CCCCCCCCCCOCCCCO1
- Potency [1]: inactive
- Potency [2]: inactive
- outcome [3]: inactive
- Potency [4]: inactive
- Potency [5]: inactive
- Potency [6]: inactive
- Potency [8]: inactive

Compound: CCCCCCCCN
- Potency [1]: inactive
- Potency [2]: inactive
- outcome [3]: inactive
- Potency [4]: inactive
- Potency [5]: inactive
- Potency [6]: inactive
- Potency [7]: inactive
- Potency [8]: inactive

Compound: Cc1ccco1
- Potency [1]: inactive
- Potency [2]: inactive
- outcome [3]: inactive
- Potency [4]: inactive
- Potency [5]: inactive
- Potency [6]: inactive
- Potency [7]: inactive
- Potency [8]: inactive

Compound: CCc1ccccc1
- Potency [1]: inactive
- Potency [2]: inactive
- outcome [3]: inactive
- Potency [4]: inactive
- Potency [5]: inactive
- Potency [6]: inactive
- Potency [7]: inactive
- Potency [8]: inactive

Compound: CCC1NC(=O)c2cc(S(N)(=O)=O)c(Cl)cc2N1 (configuration not stated)
- Potency [1]: inactive
- Potency [2]: inactive
- outcome [3]: inactive
- Potency [4]: inactive
- Potency [5]: inactive
- Potency [6]: inactive
- Potency [8]: inactive

Compound: C[C@@H](O)[C@H]1C(=O)N2C(C(=O)O)=C([C@H]3CCCO3)S[C@H]12
- Potency [1]: inactive
- Potency [2]: inactive
- outcome [3]: inactive
- Potency [4]: inactive
- Potency [5]: inactive
- Potency [6]: inactive
- Potency [8]: inactive

Compound: CCC(=O)OC
- Potency [1]: inactive
- Potency [2]: inactive
- outcome [3]: inactive
- Potency [4]: inactive
- Potency [5]: inactive
- Potency [6]: inactive
- Potency [7]: inactive
- Potency [8]: inactive

Compound: COc1ccccc1N1CCN(CCCCNC(=O)c2ccc(-c3ccc(C(C)=O)cc3)cc2)CC1
- Potency [1]: inactive
- Potency [2]: inactive
- outcome [3]: inactive
- Potency [4]: inactive
- Potency [5]: inactive
- Potency [6]: 1.51 µM (active)
- Potency [7]: inactive
- Potency [8]: inactive

Compound: O=c1[nH]ncc2ccccc12
- Potency [1]: inactive
- Potency [2]: inactive
- outcome [3]: inactive
- Potency [4]: inactive
- Potency [5]: inactive
- Potency [6]: inactive
- Potency [7]: inactive
- Potency [8]: inactive

Compound: OCCOCC#CCOCCO
- Potency [1]: inactive
- Potency [2]: inactive
- outcome [3]: inactive
- Potency [4]: inactive
- Potency [5]: inactive
- Potency [6]: inactive
- Potency [7]: inactive
- Potency [8]: inactive

Compound: O=C1NCCN1CCO
- Potency [1]: inactive
- Potency [2]: inactive
- outcome [3]: inactive
- Potency [4]: inactive
- Potency [5]: inactive
- Potency [6]: inactive
- Potency [8]: inactive

Compound: CC1(C)O[C@@H]2C[C@H]3[C@@H]4C[C@H](F)C5=CC(=O)C=C[C@]5(C)[C@H]4[C@@H](O)C[C@]3(C)[C@]2(C(=O)CO)O1
- Potency [1]: inactive
- Potency [2]: inactive
- outcome [3]: inactive
- Potency [4]: inactive
- Potency [5]: inactive
- Potency [6]: inactive
- Potency [7]: inactive
- Potency [8]: inactive

Compound: NNC(=O)CP(=O)(c1ccccc1)c1ccccc1
- Potency [1]: inactive
- Potency [2]: inactive
- outcome [3]: inactive
- Potency [4]: inactive
- Potency [5]: inactive
- Potency [6]: inactive
- Potency [7]: inactive
- Potency [8]: inactive

Compound: O[C@@H]1CO[C@H]2[C@@H]1OC[C@@H]2O
- Potency [1]: inactive
- Potency [2]: inactive
- outcome [3]: inactive
- Potency [4]: inactive
- Potency [5]: inactive
- Potency [6]: inactive
- Potency [7]: inactive
- Potency [8]: inactive

Compound: C=C(C)C(=O)OCCCCCCCCCCCCC
- Potency [1]: inactive
- Potency [2]: inactive
- outcome [3]: inactive
- Potency [4]: inactive
- Potency [5]: inactive
- Potency [6]: inactive
- Potency [8]: inactive

Compound: CC1CC(C)C(=O)C1=O (configuration not stated)
- Potency [1]: inactive
- Potency [2]: inactive
- outcome [3]: inactive
- Potency [4]: inactive
- Potency [5]: inactive
- Potency [6]: 13.8 µM (active)
- Potency [7]: inactive
- Potency [8]: inactive

Compound: CC1(C)S[C@@H]2[C@H](NC(=O)C(c3ccccc3)S(=O)(=O)O)C(=O)N2[C@H]1C(=O)O (some centres not stated)
- Potency [1]: inactive
- Potency [2]: inactive
- outcome [3]: inactive
- Potency [4]: inactive
- Potency [5]: inactive
- Potency [6]: inactive
- Potency [8]: inactive

Compound: C=C1CCC2CC1C2(C)C (configuration not stated)
- Potency [1]: inactive
- Potency [2]: inactive
- outcome [3]: inactive
- Potency [4]: inactive
- Potency [5]: inactive
- Potency [6]: inactive
- Potency [8]: inactive

Compound: CCC1CO1 (configuration not stated)
- Potency [1]: inactive
- Potency [2]: inactive
- outcome [3]: inactive
- Potency [4]: inactive
- Potency [5]: inactive
- Potency [6]: inactive
- Potency [7]: inactive
- Potency [8]: inactive

Compound: CC(CC1c2ccccc2CCc2ccccc21)CN(C)C (configuration not stated)
- Potency [1]: 10.7 µM (active)
- Potency [2]: inactive
- outcome [3]: inactive
- Potency [4]: inactive
- Potency [5]: inactive
- Potency [6]: inactive
- Potency [7]: inactive
- Potency [8]: inactive

Compound: O=C1NC(=O)c2cc([N+](=O)[O-])ccc21
- Potency [1]: inactive
- Potency [2]: inactive
- outcome [3]: inactive
- Potency [4]: inactive
- Potency [5]: inactive
- Potency [6]: inactive
- Potency [7]: inactive
- Potency [8]: inactive
